# Shown is part of a subset that was picked to be rich in hits.
# Dicer inh = inhibitors of human Dicer processing of pre-microRNA. Q9UPY3. cat-ELCCA pre-miR-21 Dicer processing, chemiluminescence; hits give high values. z-score at 25 µM. actives 6% (n = 47,000); in the data active means z-score above about 3, passing the limit was not always enough;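 further: plate controls were vehicle for no effect and no enzyme for full effect; higher signal means more uncleaved substrate so more Dicer inhibition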
# * marks the source's active call; other numbers are inactive results.
SMILES,Dicer inh
CCCCCCCC(=O)Nc1nc2c(s1)CCc1cc(OC)ccc1-2,0.09
O=C(Cn1cccc(C(F)(F)F)c1=O)Nc1ccccc1,0.34
Nc1nonc1C(=O)NCCNC(=O)c1cccc(Br)c1,5.2*
COc1cc(NC(=O)CC2Sc3ccccc3NC2=O)c(OC)cc1Cl (stereo not given),0.64
CCOc1cc(N2CCOCC2)c(OCC)cc1NS(=O)(=O)C(C)C,1.4
FC(F)(F)c1cccc(-c2n[nH]c(=S)n2-c2ccccc2)c1,1.8
Cc1cc(S(=O)(=O)NC2CCCCNC2=O)c(C(F)(F)F)o1 (stereo not given),-0.06
COC(=O)c1ccc(C(=O)OC)c(NC(=O)Nc2ccc(F)cc2)c1,0.73
O=C(NC(=S)Nc1ccccc1Cl)c1ccc(F)cc1F,10*
Cc1ccc(Sc2c(Sc3ccc(C)cc3)c(=O)c2=O)cc1,-2.3
N/C(COc1c(Cl)cccc1Cl)=N\O,-0.83
COc1ccc(-c2[nH]ncc2/C=N/Nc2cnc3ccccc3n2)cc1,-0.67
c1ccc(-c2csc(NN=C3C4CC5CC(C4)CC3C5)n2)cc1,0.85
CC1(C)SC(c2ccc(Cl)cc2Cl)NC1C(=O)O (stereo not given),0.05
O=C(c1ccncc1)N(c1ccc2oc(=O)sc2c1)S(=O)(=O)c1ccc(Cl)cc1,2.9
Cc1cc(C)nc(Nc2ccccc2O)n1,2.5
Cc1cc2nc(NC3=NCN(Cc4cccnc4)CN3)nc(C)c2cc1C,1.5
Cc1ccccc1C(Nc1ccccn1)c1ccc2cccnc2c1O (stereo not given),5.7*
NC(CCc1ccc(F)cc1)c1ccc2c(c1)OCCO2 (stereo not given),-1.7
O=C(NCc1ccc(F)cc1)c1nc2c(nnn2CC2CCCO2)c(=O)[nH]1 (stereo not given),3.1*
CC1=C(C(=O)OC2CCCC2)C(c2coc3ccc(Cl)cc3c2=O)C2=C(CCCC2=O)N1 (stereo not given),0.44
Clc1ccc2c(c1)CN(Cc1ccccc1)CO2,3.3*
FC(F)(F)c1c2c(nc3cc(C4CC4)nn13)-c1ccccc1CC2,-0.88
Cc1nc(NC(=O)Nc2sc(=S)n(C)c2C)sc1C(=O)Nc1ccccc1,0.79
CN1CCN(S(=O)(=O)c2ccc3ccccc3c2)CC1,-0.65
SMILES,Dicer inh
CC(C)(C)NC(=O)Cn1c(=O)oc2ccc(Cl)cc21,-1
O=C(CCc1ccccc1)NNc1c(Cl)cncc1Cl,-0.88
CC1(C)CC(=O)c2sc(NC(=O)CCSc3ccccc3)nc2C1,2.5
COc1ccc(/C(O)=C2\C(=O)C(=O)N(CCN3CCNCC3)C2c2ccc(OC)cc2)cc1 (stereo not given),0.81
CSc1nc(N)nc(-c2ccccc2Cl)c1C#N,-1.4
N#Cc1cc(Cl)c(NC(=O)C(F)(F)F)c(Cl)c1,-0.94
CCCOc1ccc(Oc2nc(NCC)nc(N(C)C)n2)nn1,1.2
Cc1ccc(C)c(-c2nc3ccc(N)cc3[nH]2)c1,3
CCOc1ccc(/C(O)=C2/C(=O)C(=O)N(CCN(C)C)C23C(=O)N(CC)c2ccccc23)cc1 (stereo not given),-0.84
c1ccc(CCc2nnc3c4c5c(sc4ncn23)CCCC5)cc1,0.1
COc1ccc(Oc2coc3cc(OC(=O)c4ccco4)ccc3c2=O)cc1,0.95
CCOC(=O)c1cnc(O/N=C/c2ccc(Cl)cc2Cl)nc1C(F)(F)F,-2.7
O=C(O)COCC(=O)Nc1ccc(C(F)(F)F)cn1,-1.6
N#Cc1c(=O)c2ccccc2n2ccccc12,-1.8
Cc1ccc(CNCc2ccc3c(c2)OCO3)cc1,0.29
COC(=O)C1=C(C)N(c2cc(C)cc(C)c2)C(=O)C1,3.6*
O=[N+]([O-])c1ccc(-c2cc(-c3ccccc3OCc3ccccc3)on2)cc1,0.3
Cc1ccc(-c2nc(N)sc2C)cc1,0.07
O=C1OC(N2CCOCC2)c2ccccc21 (stereo not given),-0.8
O=C1CC(Nc2ccccc2)C(=O)N1c1ccc(N2CCOCC2)cc1 (stereo not given),-0.25
O=C(CN1CCN(c2nc3cc(Cl)ccc3s2)CC1)c1ccc(OC(F)(F)F)cc1,0.69
O=C(Nc1ccc(OCc2ccccc2)cc1)Nc1ccccc1Oc1ccccc1,-2.2
CCCCC[C@H](O)/C=C/[C@@H]1[C@@H](C/C=C\CCCC(=O)O)[C@@H](O)C[C@H]1O (tested in a mixture with another compound),-0.37
COC(=O)C1=C(C)NC2=C(C(=O)CCC2)C1c1sc2ccccc2c1C (stereo not given),-3.4
CCOC(=O)c1nnn(-c2nonc2N)c1CN(C)c1ccccc1,-0.22
SMILES,Dicer inh
COCCCNC(=S)NNC(=O)CC#N,-0.57
COCCNC(=O)c1cc2nc3c(c(C(F)(F)F)n2n1)CCc1ccccc1-3,3.2*
Cc1nccn1CC(=O)N1c2ccccc2Sc2ccccc21,5.5*
COC(=O)CS(=O)(=O)c1ccc(C(F)(F)F)cn1,3.4*
O=C1CSCC(=O)N1c1ccccn1,7.8*
O=S(=O)(Nc1ccc(Br)cc1)c1ccccc1,1.8
Cc1ccc(-c2nnc3c4ccccc4c(C)nn23)cc1S(=O)(=O)N1CCCCC1,1.4
CNc1ncnc(Oc2ccc(Cl)cc2)c1[N+](=O)[O-],-0.48
COC(=O)C1=C(OS(=O)(=O)c2ccc(C)cc2)CSC1,-0.87
Cc1ccc(S(=O)(=O)Nc2ccc3oc(=O)sc3c2)cc1,5*
Cc1coc(C)c1C(=O)CC1(O)C(=O)N(C)c2ccccc21 (stereo not given),3.4*
CS(=O)(=O)c1ccc2nc(NC(=O)Cc3ccc(Br)cc3)sc2c1,5.3*
CCOCCOC(=O)C1=C(C)NC2=C(C(=O)CC(C)(C)C2)C1c1ccc(O)c(OC)c1 (stereo not given),-0.58
Cc1c(Br)cc2nc3c(nc2c1C)CCCC3,1
Cc1ccc(C2Nn3c(C)nnc3SC2C(=O)Nc2cc(Cl)ccc2C)cc1 (stereo not given),2.2
O=C(O)c1ccc(-n2nnnc2SCc2ccccc2Br)cc1,0.34
Cc1nc2cc(Cl)ccc2c(=O)n1CC1CCCO1 (stereo not given),-1
Cc1oc2ccc(OC(=O)N3CCOCC3)cc2c1C(=O)OC(C)C,-0.19
COC(=O)c1sc(N2CCCC2)c(C#N)c1-c1cccs1,-2.2
Cc1csc(NC(=O)c2ccco2)c1C(=O)c1ccccc1,0.11
Clc1ccc(CN2C3=NCCCN3c3ccccc32)cc1,0.55
COC(=O)c1ccc(C(=O)OC)c(NC(=O)C2CC3CCC2C3)c1 (stereo not given),4.3*
FC(F)(F)c1cnc(N2CCN(Cc3c[nH]c4ccccc34)CC2)c(Cl)c1,-1.6
O=C1CC(c2ccc(O)cc2)Oc2cc(O)ccc21 (stereo not given),4.8*
COc1ccccc1/C=C/c1nc2ccccc2n1C,-0.47
SMILES,Dicer inh
COc1ccc2c(c1)C(=O)/C(=C/c1ccccc1)CC2,0.29
NS(=O)(=O)c1ccc2c(c1)Cc1cc(S(N)(=O)=O)ccc1-2,-1.6
O=[N+]([O-])c1ccc(-n2nccc2C(F)(F)F)cc1,-0.51
Nc1nccnc1C(=O)N/N=C/c1ccccc1F,0.4
Cn1cnc(S(=O)(=O)Nc2ccc(N3CCCCC3)cc2)c1,-1.5
O=C(CSc1ncnc2sc3c(c12)CCC3)Nc1ccc2c(c1)OCCO2,-2.1
CC(=O)c1sc2scc(C)c2c1C,2.2
CN(C)c1ccc(C2Nc3ccc(C(=O)c4ccccc4)cc3NC3=C2C(=O)CCC3)cc1 (stereo not given),5*
COc1ccc(N=C2C(=O)Nc3ccc(Br)cc32)cc1,-3.6
Cc1ccc(C)n1-c1ccc(C2(O)CCSc3ccc(F)cc32)cc1 (stereo not given),4*
N#Cc1cnc2c(-c3ccc(Cl)cc3)cnn2c1N,0.25
COCCCN1C(=O)C(=O)/C(=C(/O)c2ccc(C)cc2)C1c1cc(OC)ccc1OC (stereo not given),-2

# From PubChem BioAssay
